CD40 NFkB inh = inhibitors of CD40-induced NF-kB signaling, primary screen, BL2 cells, luciferase reporter, single point | CD40L-induced, 4 h | inhibition, % at 10 µM | actives 0.94% (n = 83,000) | AID 1053188, 2014;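 active = mean inhibition of at least 50% with a set share of replicates also reaching that level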;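 note: 0% = neutral control wells and 100% = IKK inhibitor VII at 50 µM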
The depositor's hits bear a star; [ ] = another dose, or the depositor's remark. This excerpt belongs to a sample that is enriched for hits.

SMILES	CD40 NFkB inh
O=c1onc(-c2ccccc2)c2ccccc12	-11.6
O=C(c1ccncc1)N1CC[C@@H]2[C@H](CO)Nc3ccc(Br)cc3[C@@H]21	3.9[25 µM]
O=C1CCCCC1Sc1nnc(-c2ccc3c(c2)OCO3)o1 (stereo not given)	95.0*
Cc1cc(S(=O)(=O)c2ccc(Cl)cc2)nc(S(=O)(=O)c2ccc(Cl)cc2)c1C#N	112.3*
O=C(Nc1ccccc1)c1ccc(-c2ccc([N+](=O)[O-])cc2)o1	-47.2
COc1ccc2c3c([nH]c2c1)[C@@H](CO)N(C(=O)c1cccc(F)c1)CC31CCN(C(=O)c2ccccc2)CC1	13.3
CCS(=O)(=O)N1[C@H](C#N)[C@@H](c2ccc(C#Cc3ccccc3F)cc2)[C@H]1CO	-12.7[25 µM]
CCOC(=O)c1nc(S(C)(=O)=O)ncc1Cl	108.0*
CO[C@H](CN(C)Cc1cc(F)ccc1F)[C@@H](C)CN([C@@H](C)CO)S(=O)(=O)c1ccc(F)cc1	4.8
O=C(NC1CCCCC1)N1CC(=O)N2[C@@H](CO)[C@@H](c3ccc(-c4cccnc4)cc3)[C@@H]2C1	-4.1
O=C1CCCN1c1ccc(S(=O)(=O)Nc2ccc3c(c2)OCCO3)cc1	18.7
CC(=O)N(C)C[C@@H]1Oc2ccc(N(C)C)cc2CC(=O)N(C)C[C@@H]1C	1.9
COc1ccc(S(=O)(=O)N(C)C[C@H]2OCc3ccccc3-c3c(n(C)c4ccccc34)C(=O)N([C@@H](C)CO)C[C@H]2C)cc1	-8.4
Cc1cc(NCCCn2ccnc2)n2ncc(-c3ccccc3)c2n1	88.4*
COc1ccc(NC(=O)N2CC[C@@H]3[C@@H](CO)N(C)c4ccc(-c5ccccc5F)cc4[C@@H]32)cc1	-1.0[25 µM]
CN1C(=O)c2cc(NC(=O)C3CC3)ccc2OC[C@H]2O[C@H](CC(=O)NCC3CCCCC3)CC[C@@H]21	11.9
COc1ccc(-c2ccc(C3[C@H]4CNC[C@@H]3N4C(=O)Nc3ccc4c(c3)OCO4)cc2)cc1 (stereo not given in full)	-34.2
O=C(CC(=O)c1ccccc1)c1ccccc1	-74.0
COc1cccc(CN(C)C[C@H]2OCc3ccccc3-c3ccccc3C(=O)N([C@H](C)CO)C[C@@H]2C)c1	-11.7[25 µM]
Cc1cccc(-c2ccc([C@@H]3[C@@H](CO)N4CCCCN(S(=O)(=O)c5ccccc5F)C[C@@H]34)cc2)c1	-16.2[25 µM]
COc1ccc(Sc2nnc(-c3ccccc3)cc2C#N)cc1	1.3
C[C@H]1CN([C@@H](C)CO)C(=O)c2ccccc2-c2ccccc2CO[C@@H]1CN(C)S(=O)(=O)c1ccsc1	0.5
CC(C)(C)NCC(=Cc1ccccc1)C(=O)c1ccccc1	51.7*
C[C@H](CO)N1C[C@H](C)[C@H](CN(C)S(=O)(=O)c2ccc(Cl)cc2)Oc2c(NC(=O)Nc3ccc(F)cc3)cccc2C1=O	85.1*[25 µM]
O=C(c1ccc(-c2nc3ccccc3s2)s1)N1CCOCC1	88.1*
SMILES	CD40 NFkB inh
O=C(Nc1ccc2c(c1)[C@H]1C[C@@H](CC(=O)N3CCc4ccccc4C3)O[C@@H](CO)[C@H]1O2)C1CCOCC1	-9.5[25 µM]
CCOC(=O)c1cc2c(ccn2C)n1CC(=O)N(C)C	2.5
C[C@H]1CN([C@@H](C)CO)C(=O)c2c(c3ccccc3n2C)-c2ccccc2CO[C@@H]1CN(C)Cc1ccc(C(F)(F)F)cc1	15.5
CC(=O)N(C)C[C@@H]1Oc2ccccc2C(=O)N(C)C[C@H]1C	10.9
Cc1cc(C(=O)CSc2nnc(N)s2)c(C)n1Cc1ccco1	-24.6
COc1cc(C=NOC(=O)Nc2ccccc2)cc(OC)c1OC	-25.6
N#Cc1cccc(-c2ccc(C3[C@@H]4CN(S(=O)(=O)c5ccc(F)cc5)C[C@H]3N4)cc2)c1 (stereo not given in full)	-5.9
Cc1ccc(NC(=O)CNC(=O)c2ccc(C)s2)nc1	-14.9
CC(=O)NC[C@H]1[C@@H](c2ccc(-c3cccc(F)c3)cc2)[C@@H](CO)N1C(=O)C1CC1	13.6[25 µM]
O=C(C[C@H]1C[C@@H]2c3cc(NC(=O)c4ccc5c(c4)OCO5)ccc3O[C@@H]2[C@@H](CO)O1)NCc1ccccn1	13.0[25 µM]
COc1ccc(-c2ccc(C(=O)C3CC3)cc2)cc1	-51.2
CC1CC(C)C(=O)C(C(CC2CC(=O)NC(=O)C2)OC(=O)CC(=O)c2ccccc2)C1 (stereo not given)	56.4*
CC(C)NC(=O)Nc1cccc2c1O[C@H](CN(C)C)[C@@H](C)CN(C)C2=O	-2.5
O=C(O)CCN1C(=O)/C(=C\c2ccncc2)SC1=S	5.9
COc1ccc(CN(C)C[C@H]2OCCCC[C@H](C)Oc3ccc(NS(=O)(=O)c4ccc(Cl)cc4)cc3C(=O)N([C@H](C)CO)C[C@H]2C)cc1	62.5*
COc1ccc2oc(C(=O)NCC(c3ccco3)N(C)C)c(C)c2c1 (stereo not given)	0.7
O=C(/C=C/c1ccccc1)CC(O)(c1ccccc1)C(F)(F)C(F)F (stereo not given)	55.5*
CC(=O)OCC=C1CCC2C3CCC4=CC(=O)CCC4(C)C3C(O)CC12C (stereo not given)	6.9
C[C@@H]1CN(C)C(=O)c2cc(N)ccc2O[C@@H]1CN(C)C(=O)OC(C)(C)C	5.8
CC(=NNC(=S)Nc1ccc(C)cc1)c1ccccn1	77.5*
COc1ccccc1-c1ccc2c(c1)[C@@H]1[C@@H](CCN1C(=O)c1ccc3c(c1)OCO3)[C@H](CO)N2	-6.7[25 µM]
Cc1ccccc1-c1ccccc1[C@@H]1[C@H](C#N)N(C(=O)c2cccc(F)c2)[C@H]1CO	2.7[25 µM]
CC1CCN(C(C)C(=O)Nc2ccc(S(=O)(=O)N3CCCC3)cc2)CC1 (stereo not given)	3.1
COc1cccc(-c2ccc([C@@H]3[C@H](CO)N4C(=O)CN(C(=O)C5CCCC5)C[C@@H]34)cc2)c1	11.0
CCOC(=O)c1nc(C)[nH]c1C(=O)OCC	-1.5
SMILES	CD40 NFkB inh
C[C@H]1CN(C)C(=O)Cc2cc([N+](=O)[O-])ccc2O[C@H]1CN(C)C(=O)OC(C)(C)C	1.4
COc1cccc(C#Cc2ccc([C@@H]3[C@@H](C#N)N(C(=O)c4ccccn4)[C@H]3CO)cc2)c1	-23.1[25 µM]
CC(=O)OC1C(=O)C2(C)C(O)CC3OCC3(OC(C)=O)C2C(OC(=O)c2ccccc2)C2(O)CC(OC(=O)C(O)C(NC(=O)c3ccccc3)c3ccccc3)C(C)=C1C2(C)C (stereo not given)	4.0[25 µM]
CC(=O)N1C[C@@H]2C(c3ccccc3)[C@H](C1)N2C(=O)NC(C)C (stereo not given in full)	1.4
CCC(=O)N(C[C@@H]1N[C@H](CO)[C@@H]1c1ccc(C#C[C@@H](C)O)cc1)C1CCCCC1	10.9[25 µM]
C/C=C/c1ccc(C2[C@@H]3CN(S(=O)(=O)c4ccccc4C)C[C@H]2N3)cc1 (stereo not given in full)	2.0
C[C@@H]1CN(C)C(=O)c2cc(NS(C)(=O)=O)ccc2O[C@@H]1CN(C)S(C)(=O)=O	-2.6
O=C(c1ccc(F)cc1)N1CC(=O)N2[C@H](C1)[C@H](c1ccc(C#CC3CCCC3)cc1)[C@@H]2CO	11.5
COc1cccc(S(=O)(=O)N(C)C[C@H]2OCc3ccccc3-c3c(n(C)c4ccccc34)C(=O)N([C@@H](C)CO)C[C@@H]2C)c1	59.3*[25 µM]
Cc1ccc(C(=O)NCCN(C)C)c(C)c1	5.2
COC1=CC(=O)c2c(ccc3ncnc(N)c23)C1=O	102.6*
CN(C)C(=O)c1cc(-c2ccccc2)no1	-47.9
COc1ccccc1-c1ccc([C@H]2[C@@H](CO)N3CCCCN(C(=O)NC4CCCC4)C[C@H]23)cc1	6.7[25 µM]
COCC(=O)N1C[C@@H]2[C@H](c3ccccc31)[C@H](CO)N2C(=O)C1CCCC1	9.4[25 µM]
COc1ccc(C(=O)O/N=C(/C)c2cccs2)cc1	58.6*
Cc1ccc(S(=O)(=O)N(C)C[C@@H]2OCCCC[C@@H](C)Oc3ccc(NS(=O)(=O)c4ccccc4)cc3C(=O)N([C@@H](C)CO)C[C@@H]2C)cc1	2.1
